Drawing on PubChem BioAssay (NCATS), this text covers Potency, outcome and activity, negative = inhibition for 34 molecules.

Values joined by “and” are separate entries in the source; they are usually repeats but may differ in a detail not shown here. Identical values can stand only once. Unmarked numbers belong to inactive results. Inconclusive results are not listed. Active and inactive are the calls of the source. Unless noted, the call rests on the fitted dose curve; in most records, active means well fitted curve in the direction sought with a large enough effect; inconclusive means small, poorly fitted or top-dose-only effect, or another doubt; inactive means no such curve, though single readings can be large; an effect the other way counts as inactive or inconclusive.

Assay [1] addresses Cytochrome P450 2D6 (Homo sapiens) (UniProt P10635). In words: qHTS Assay for Inhibitors and Substrates of Cytochrome P450 2D6 (AID 891). Further: nearly all actives have a fitted effect of over 60% in size. Further: potency means the concentration at half of the fitted maximal effect. The method, boiled down: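 Luminescent read-out of luciferin formed by 5 nM human CYP2D6 demethylating 30 uM Luciferin-ME EGE (Km level) over 60 min at room temperature after NADPH regeneration addition. Data normalized to full inhibition by 1.43 uM quinidine.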
A general note: In qHTS, concentration-response curves come from the screen itself.

Assay [2] can be described thus: Primary qHTS for small molecule stabilizers of the endoplasmic reticulum resident proteome: Secreted ER Calcium Modulated Protein (SERCaMP) assay (AID 1508630). Further: on the % scale 0 is the no-effect control and ±100 the full control effect. The method, boiled down:
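The SH-SY5Y reporter protocol was run at 3 concentrations up to 38.3 uM (primary) or 11 concentrations (follow-up): 16 h compound, 100 nM thapsigargin for 4 h, then extracellular luciferase luminescence.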

Assay [3] in a line: Stat Signaling Pathway (AID 446; active means well fitted curve in either direction with a large enough effect, not every such curve was filed as active;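 further: ME-180 cervical cancer cells given 40 pM IL-6 alongside compound; SIE-controlled beta-lactamase reporter measured as 460/530 nm FRET emission ratio; on the % scale 0 is the no-effect control and ±100 the full control effect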). The method, boiled down:
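FRET read-out (405 nm excitation, 460/530 nm emission) of a beta-lactamase reporter under a STAT-inducible element in ME-180 cervical carcinoma cells. Cells with compound receive 40 pM IL-6 for 5 h. Values are normalised to AC90 stimulation and AC90 JAK-inhibitor controls.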

Assay [4] concerns the target Guanine nucleotide-binding protein G(i) subunit alpha-1 (Homo sapiens) (UniProt P63096). In words: qHTS Assay for Inhibitors of RGS12 GoLoco Motif Activity (Green Fluorophore) (AID 879).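 Further: 0% = labeled peptide with Gαi1 and full inhibition = labeled peptide alone without protein; negative values mean loss of peptide binding seen as reduced polarization.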 The method, boiled down:
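A drop in FITC polarization marked displacement of the FITC-tagged RGS12 GoLoco peptide (10 nM) from Gαi1 (50 nM). Compounds were incubated 10 min at room temperature in Tris pH 7.5 buffer containing 150 mM NaCl, 0.1 mM GDP and 0.05% NP40; unlabeled peptide titration served as control.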

Assay [5] concerns the target Pyruvate kinase (Leishmania mexicana) (UniProt Q27686). In words: qHTS Validation Assay for Inhibitors of Leishmania Mexicana Pyruvate Kinase (AID 945).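 Further: 0% = DMSO only neutral control wells.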 In outline: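 Substrate mix (0.5 mM PEP, 0.1 mM ADP, 7 mM MgCl2, 50 mM KCl, pH 7.2 imidazole) received compound by pin tool, then 0.2 nM LmPYK E451W. After 1 h at room temperature, PKLight was added and luminescence measured.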

Assay [6] has as its target Alpha-galactosidase A (Homo sapiens) (UniProt P06280). Briefly: Counterscreen for Glucocerebrosidase Inhibitors: qHTS Assay for Human alpha-Galactosidase at pH 4.5 (AID 992). Further: 0% is about no effect. In outline: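 Fluorogenic 1536-well qHTS at pH 4.5 (citrate, Tween-20): 2 nM enzyme, 80 uM 4-MU-alpha-galactoside, 20 min room temperature, NaOH/glycine stop. Titration 0.7 nM to 77 uM, data normalized to no-enzyme and full-activity controls, Hill-fitted AC50.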
A general note: A counterscreen serves to expose hits that act by an unwanted route or on another target.

Assay [7] deals with alpha-glucosidase (Oryza sativa, rice) (UniProt Q653V4). In words: Counterscreen for Glucocerebrosidase Inhibitors: qHTS Assay for Rice alpha-Glucosidase at pH 5.0 (AID 997).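 Further: 0% = full activity with enzyme and -100% = basal without enzyme.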 In outline:
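Endpoint fluorogenic assay at pH 5.0: compounds (0.7 nM to 77 uM) titrated against 4 nM rice enzyme and 400 uM 4-MU-alpha-glucoside for 20 min at room temperature; NaOH/glycine stop, read ex 365/em 440 nm, Hill-fitted AC50.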

The target in assay [8] is Cytochrome P450 3A4 (Homo sapiens) (UniProt P08684). Briefly: qHTS Assay for Inhibitors and Substrates of Cytochrome P450 3A4 (AID 884). Further: nearly all actives have a fitted effect of over 50% in size. Further: potency means the concentration at half of the fitted maximal effect. The method, boiled down: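 Luminescent readout of luciferin produced by CYP3A4 (20 nM) dealkylation of Luciferin-PPXE, 25 uM (its KM). NADPH-driven reaction ran 60 min at RT after 10 min compound preincubation; data scaled to 57 uM ketoconazole as 100% inhibition.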
Chain of Cytochrome P450 3A4 (Homo sapiens) (P08684 whole entry, looked up): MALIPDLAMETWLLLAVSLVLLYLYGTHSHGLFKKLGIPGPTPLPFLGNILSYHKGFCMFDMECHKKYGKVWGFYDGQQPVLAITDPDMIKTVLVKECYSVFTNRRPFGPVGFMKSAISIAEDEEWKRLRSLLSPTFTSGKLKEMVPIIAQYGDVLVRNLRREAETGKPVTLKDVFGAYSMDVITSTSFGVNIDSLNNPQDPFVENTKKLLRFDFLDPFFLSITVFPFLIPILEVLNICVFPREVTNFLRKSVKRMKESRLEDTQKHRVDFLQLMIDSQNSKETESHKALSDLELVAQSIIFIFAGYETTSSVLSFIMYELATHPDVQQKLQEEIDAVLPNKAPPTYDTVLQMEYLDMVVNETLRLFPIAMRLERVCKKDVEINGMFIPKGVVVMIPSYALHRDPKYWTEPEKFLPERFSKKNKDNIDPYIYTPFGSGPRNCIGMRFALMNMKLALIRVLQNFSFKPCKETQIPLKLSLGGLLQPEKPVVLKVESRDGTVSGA

Chain of Cytochrome P450 2D6 (Homo sapiens) (P10635 whole entry, looked up): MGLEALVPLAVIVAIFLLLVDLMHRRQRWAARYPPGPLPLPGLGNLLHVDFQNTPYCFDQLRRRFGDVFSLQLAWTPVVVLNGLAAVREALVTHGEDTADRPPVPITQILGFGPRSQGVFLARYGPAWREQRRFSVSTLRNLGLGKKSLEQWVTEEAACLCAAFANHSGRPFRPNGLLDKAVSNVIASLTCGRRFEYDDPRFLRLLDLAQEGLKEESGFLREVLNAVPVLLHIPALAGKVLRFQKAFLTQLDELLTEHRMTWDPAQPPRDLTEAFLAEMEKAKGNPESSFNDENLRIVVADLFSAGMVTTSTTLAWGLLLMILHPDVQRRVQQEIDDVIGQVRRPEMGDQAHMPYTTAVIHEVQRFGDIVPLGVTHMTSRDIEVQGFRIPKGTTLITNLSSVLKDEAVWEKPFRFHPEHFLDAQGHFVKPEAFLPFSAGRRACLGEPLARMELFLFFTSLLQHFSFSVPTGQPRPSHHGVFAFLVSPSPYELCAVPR
Chain of Guanine nucleotide-binding protein G(i) subunit alpha-1 (Homo sapiens) (P63096 whole entry, looked up): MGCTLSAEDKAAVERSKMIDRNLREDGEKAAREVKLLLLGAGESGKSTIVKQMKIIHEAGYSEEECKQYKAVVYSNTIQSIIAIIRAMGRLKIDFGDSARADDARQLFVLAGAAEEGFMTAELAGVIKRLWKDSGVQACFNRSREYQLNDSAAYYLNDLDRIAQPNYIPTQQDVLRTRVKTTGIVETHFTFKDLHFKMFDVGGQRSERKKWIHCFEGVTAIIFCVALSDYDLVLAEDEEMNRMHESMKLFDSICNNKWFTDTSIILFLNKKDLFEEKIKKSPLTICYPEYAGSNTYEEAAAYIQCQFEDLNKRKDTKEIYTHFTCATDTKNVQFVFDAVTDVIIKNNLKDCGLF
Chain of Pyruvate kinase (Leishmania mexicana) (Q27686 2-499 E452W): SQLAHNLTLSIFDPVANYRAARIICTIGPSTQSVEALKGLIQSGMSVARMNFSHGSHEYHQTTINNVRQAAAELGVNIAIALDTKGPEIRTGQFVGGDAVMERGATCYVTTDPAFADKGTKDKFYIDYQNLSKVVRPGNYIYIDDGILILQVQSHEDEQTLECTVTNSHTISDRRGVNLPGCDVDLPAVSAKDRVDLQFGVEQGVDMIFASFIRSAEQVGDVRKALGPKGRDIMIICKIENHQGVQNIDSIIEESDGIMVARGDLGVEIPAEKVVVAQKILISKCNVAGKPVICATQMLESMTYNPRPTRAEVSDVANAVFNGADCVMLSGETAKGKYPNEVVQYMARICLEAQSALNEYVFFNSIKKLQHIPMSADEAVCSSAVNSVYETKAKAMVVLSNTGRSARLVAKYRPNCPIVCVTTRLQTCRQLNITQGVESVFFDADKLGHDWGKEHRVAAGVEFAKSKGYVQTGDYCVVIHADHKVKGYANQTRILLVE
Chain of Alpha-galactosidase A (Homo sapiens) (P06280 whole entry, looked up): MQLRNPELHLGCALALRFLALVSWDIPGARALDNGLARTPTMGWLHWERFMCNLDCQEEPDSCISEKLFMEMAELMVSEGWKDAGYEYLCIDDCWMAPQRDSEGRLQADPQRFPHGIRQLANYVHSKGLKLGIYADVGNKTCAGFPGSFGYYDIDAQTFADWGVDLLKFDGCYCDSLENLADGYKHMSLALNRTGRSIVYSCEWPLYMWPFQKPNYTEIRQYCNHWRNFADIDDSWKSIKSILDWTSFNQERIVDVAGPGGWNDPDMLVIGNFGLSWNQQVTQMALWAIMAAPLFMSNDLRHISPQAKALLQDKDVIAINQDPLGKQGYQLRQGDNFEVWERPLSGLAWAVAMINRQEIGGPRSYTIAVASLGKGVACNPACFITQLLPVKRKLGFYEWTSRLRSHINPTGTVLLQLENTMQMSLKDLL

Turning to `CCCN[C@@H]1CCc2c(OC)cccc2[C@@H]1C`, the Potency in assay [1] is 251 nM (active). In addition, the Potency entry in assay [2] is “inactive”.

For the molecule `CC(C)(Cc1c[nH]c2ccc(Cl)cc12)NCCOc1ccccc1OCC1CC1`, the Potency entry in assay [2] was “inactive”.

In the case of `O=C1/C(=C\c2ccccc2)C[C@@]2(O)[C@H]3Cc4ccc(O)c5c4[C@@]2(CCN3CC2CC2)[C@@H]1O5`, the Potency result in assay [2] is “inactive”.

`COC(=O)N1CCN(C(=O)Cc2ccc(Cl)c(Cl)c2)[C@H](CN2CCCC2)C1`: the call in assay [3], in assay [4], in assay [5], in assay [6] and in assay [7] was inactive. In addition, in assay [2], the Potency entry is “inactive”.

`COc1ccc(CNC(=O)/C=C\c2ccc3[nH]cc(CCN(C)C)c3c2)cc1`: the molecule was classed as inactive in assay [3], in assay [4], in assay [5], in assay [6] and in assay [7]. Besides, the Potency result in assay [1] and in assay [2] was “inactive” each time.

`NC[C@H](CP(=O)(O)O)c1ccc(Cl)cc1`: the call in assay [3], in assay [4], in assay [5], in assay [6] and in assay [7] was inactive. For the same molecule, the Potency entry in assay [8] and in assay [2] was “inactive” throughout.

Take `CC1=C(O)C(=O)[C@H]2O[C@@H]2C1=O`: in assay [2], the Potency result was “inactive”.

Consider `C(=C/c1ccccc1)/CN1CCN(CCOC(c2ccccc2)c2ccccc2)CC1`, for which the Potency in assay [1] was 5010 nM (active).

As to `Oc1ccc2c3c1O[C@H]1c4oc5ccccc5c4C[C@]4(O)[C@H](C2)N(CC2CC2)CC[C@@]314`, the outcome in assay [4], in assay [5], in assay [6] and in assay [7] was inactive. Besides, the Potency in assay [1] was 1260 nM (active).

Regarding `O=C(Cc1ccc(Cl)c(Cl)c1)N1CCCC[C@H]1CN1CCCC1`, the molecule was classed as inactive in assay [3], in assay [4], in assay [5], in assay [6] and in assay [7]. Moreover, the Potency in assay [8] was 7940 nM (active); in assay [1], 7.94 µM (active) and 2.51 µM (active).

On to `C[C@@H]1O[C@H](O[C@@H]2C[C@@H](O)[C@]3(CO)[C@H]4[C@H](O)C[C@]5(C)[C@@H](C6=CC(=O)OC6)CC[C@@]5(O)[C@@H]4CC[C@]3(O)C2)[C@@H](O)[C@H](O)[C@H]1O`, for which the Potency in assay [1] was 50.1 nM (active). Besides, the Potency result in assay [2] is “inactive”.

On to `O=C1C2CCN(CC2)C1(CO)CO`, for which the activity, negative = inhibition in assay [3] was 4.51% [at 7.69 µM].

For `CCCCC1(C2CCCC2)Cc2cc(OCCCC(=O)O)c(Cl)c(Cl)c2C1=O` (centres undefined), the Potency entry in assay [8] and in assay [2] was “inactive” throughout.

In the case of `O=C1CC[C@@]2(O)[C@H]3Cc4ccc(O)c5c4C2(CCN3CC2CC2)[C@H]1O5`, the Potency result in assay [2] was “inactive”.

On to `S=C=Nc1cccc(C2(N3CCCCC3)CCCCC2)c1`, for which the call in assay [3] was inactive.

For the molecule `CCOC(=O)c1ncn2c1CN(C)C(=O)c1cc(N=[N+]=[N-])ccc1-2`, the Potency entry in assay [8] and in assay [2] was “inactive” throughout.

Consider `CC[C@@H](CO)NC(=O)[C@H]1C=C2c3cccc4[nH]cc(c34)C[C@H]2N(C)C1`, for which the Potency entry in assay [2] is “inactive”.

On to `Cc1ccc2cc3c(ccc4ccccc43)c3c2c1CC3`, for which, in assay [2], the Potency entry was “inactive”.

As for `CCN1C[C@]2(COC(=O)c3ccccc3N3C(=O)C[C@H](C)C3=O)CC[C@H](OC)[C@@]34[C@@H]5C[C@H]6[C@H](OC)[C@H]5[C@](O)(C[C@@H]6OC)[C@@](O)([C@@H](OC)[C@@H]23)[C@@H]14`, the Potency result in assay [2] was “inactive”.

For the molecule `C[C@@H]1O[C@@H](O[C@H]2C[C@@H](O)[C@]3(CO)[C@@H]4C(CC[C@]3(O)C2)[C@@]2(O)CC[C@H](C3=CC(=O)OC3)[C@@]2(C)C[C@H]4O)[C@H](O)[C@H](O)[C@H]1O` (some centres undefined), the Potency result in assay [8] is “inactive”.

Regarding `CCCCC[C@H]1C(=O)O[C@H](C)[C@H](NC(=O)c2cccc(NC=O)c2O)C(=O)O[C@@H](C)[C@@H]1OC(=O)CC(C)C`, the Potency result in assay [2] is “inactive”.

`CC[C@]1(C2=NCCN2)Cc2ccccc2O1`: the result in assay [4], in assay [5], in assay [6] and in assay [7] was inactive.

Regarding `CC(C)n1cnc2c(C(=O)N[C@H]3CN4CCC3CC4)cc(Cl)cc21`, in assay [8], the Potency entry was “inactive”.

Regarding `COc1ccc2[nH]cc(CCN(C)C)c2c1`, the result in assay [3], in assay [4], in assay [5], in assay [6] and in assay [7] was inactive.

As to `Cc1ncc(C[n+]2csc(CCO)c2C)c(=O)[nH]1`, the Potency result in assay [2] is “inactive”.

For the molecule `O[C@H]1CCCC[C@H]1N1CCC(c2ccccc2)CC1`, in assay [3], the outcome was inactive.

Take `CCOC(=O)c1ncn2c1[C@H]1CCCN1C(=O)c1cc(OC)ccc1-2`: the molecule was classed as inactive in assay [3], in assay [4], in assay [5], in assay [6] and in assay [7]. The Potency result in assay [8] and in assay [1] was “inactive” in each case.

For the molecule `N#CC(C#N)=NNc1ccc(OC(F)(F)F)cc1`, the Potency in assay [8] was 5010 nM (active). Further, the Potency entry in assay [2] was “inactive”.

Consider `NC[C@H](CC(=O)O)c1ccc(Cl)cc1`, for which, in assay [1], the Potency was 794 nM (active).

For the molecule `C=CCN1C[C@H](C)N([C@@H](c2ccccc2)c2ccc(C(=O)N(CC)CC)cc2)C[C@H]1C`, the Potency result in assay [2] was “inactive”.

With `N[C@H](C(=O)O)c1cc(=O)[nH]o1`, the call in assay [4], in assay [5], in assay [6] and in assay [7] was inactive. Also, the Potency entry in assay [8] and in assay [1] was “inactive” throughout.

Consider `N[C@H](Cc1o[nH]c(=O)c1Cl)C(=O)O`, for which, in assay [1], the Potency is 158 nM (active).

As to `N[C@H](CP(=O)(O)O)C(=O)O`, the call in assay [3], in assay [4], in assay [5], in assay [6] and in assay [7] was inactive. Moreover, the Potency entry in assay [1] is “inactive”.

As for `N[C@H](CCCCCP(=O)(O)O)C(=O)O`, the molecule was called inactive in assay [3], in assay [4], in assay [5], in assay [6] and in assay [7]. Also, in assay [1], the Potency result was “inactive”.
